Compound activity deposited in PubChem by several laboratories.
Sampled rows, rich in hits. Any-hit rate of the full collection: about 1.3%.
PfHsp40 rescue: rescue of PfHsp40-mediated yeast toxicity; S. cerevisiae expressing PfHsp40, growth rescue, ATP luminescence; growth rescue, % at 12.5 µM; 0.68% of 340,000 active; in the data active = growth rescue above about 28%, passing the limit was not always enough;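 also: yeast W303a lacking pdr1 and pdr3 grown in galactose medium; growth measured after three days at 30 °C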
ugtP null kill: compounds lethal to S. aureus RN4220 ugtP deletion mutant; AID 1259309; OD600 growth, 16 h; 0.54% of 330,000 active; growth inhibition, % (concentration not given with the values); in the data active = growth inhibition above about 68%;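 also: plate controls were untreated wells for no effect and antibiotic for full effect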
Sa RN4220 lethal: S. aureus RN4220 growth inhibition; OD600, 16 h; inhibition, % (no concentration beside the values); 0.33% of 330,000 active; AID 1259311; in the data active = inhibition above about 85%;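 also: plate controls were untreated cells for no effect and reference antibiotic for full effect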
SARS 3CLpro inh: SARS-CoV 3CLpro protease inhibition; P0C6X7; recombinant SARS-CoV 3CLpro, quenched FRET peptide cleavage; inhibition, % at 6 µM; 0.14% of 290,000 active; in the data active = inhibition above about 12%
BJeLR lethal: BJeLR cell viability loss. 0.17% of 300,000 active. inhibition, % (test concentration not listed). BJeLR (HRASV12) viability, CellTiter-Glo ATP luminescence, 48 h. AID 1554; in the data active = inhibition above about 50%
* = called active by the depositor.

Screening Cc1ccc(-c2nc3ccccc3nc2-c2ccccc2)cc1 returned PfHsp40 rescue 1, ugtP null kill 86*, Sa RN4220 lethal -2, SARS 3CLpro inh 3 and BJeLR lethal -1.
`Cc1ccc(NC(=O)CSc2nnc(COc3ccc(C#N)cc3)n2-c2ccccc2)cc1C` gave PfHsp40 rescue 0, ugtP null kill -1, Sa RN4220 lethal 2, SARS 3CLpro inh 1 and BJeLR lethal 0.
Screening Cc1ccc(C(=O)NC(=S)NNC(=O)c2ccccc2)cc1 returned PfHsp40 rescue 39*, ugtP null kill 8, Sa RN4220 lethal 37, SARS 3CLpro inh 3 and BJeLR lethal -5.
For CCN1CCOC(CC(=O)Nc2cccc([N+](=O)[O-])c2)C1=O (stereo unspecified) the results were ugtP null kill 6, Sa RN4220 lethal 4, SARS 3CLpro inh 0 and BJeLR lethal -5.
`Cc1ccc(Nc2c([N+](=O)[O-])ccc3c2=NC2(CCCCC2)N=3)cc1` gave PfHsp40 rescue 59*, ugtP null kill 4, Sa RN4220 lethal 1, SARS 3CLpro inh 2 and BJeLR lethal 2.
Screening O=C(Nc1ccc(Cl)cn1)C1CCN(S(=O)(=O)c2cccs2)CC1 returned PfHsp40 rescue 0, ugtP null kill 8, Sa RN4220 lethal 2, SARS 3CLpro inh 0 and BJeLR lethal 18.
COc1ccc2[nH]c3c(c2c1)CCN1C(=O)N([C@@H](C)C(=O)NCc2ccc(F)cc2)C(=O)[C@]31C was read as PfHsp40 rescue 0, ugtP null kill -5, Sa RN4220 lethal 4, SARS 3CLpro inh 2 and BJeLR lethal -1.
Cc1ccc2nc(N(CCCN(C)C)C(=O)COc3ccc(Cl)cc3)sc2c1 was read as PfHsp40 rescue 0, ugtP null kill 4, Sa RN4220 lethal -4, SARS 3CLpro inh -1 and BJeLR lethal 3.
`Cc1nc(Cl)c(C(=O)NCc2ccccc2)c(C)c1Cl` gave PfHsp40 rescue 2, ugtP null kill 10, Sa RN4220 lethal 10, SARS 3CLpro inh 0 and BJeLR lethal -6.
For CN1CCN(c2ccc(NC(=S)NC(=O)c3cccc4ccccc34)cc2)CC1 the results were PfHsp40 rescue 1, ugtP null kill 95*, Sa RN4220 lethal 4, SARS 3CLpro inh 2 and BJeLR lethal 2.
For O=c1c2ccccc2nc(/C=C/c2ccccc2)n1-c1ccc(O)cc1 the results were PfHsp40 rescue 2, ugtP null kill 4, Sa RN4220 lethal 29, SARS 3CLpro inh -4 and BJeLR lethal 2.
For CCN(CC)S(=O)(=O)c1cccc(C(=O)N/N=C/c2ccc(O)c(O)c2O)c1 the results were PfHsp40 rescue 202* and SARS 3CLpro inh 8.
For Cc1ccc(NC(=O)N2CCc3ccccc3C2)cc1C the results were PfHsp40 rescue 0, ugtP null kill -6, Sa RN4220 lethal -5, SARS 3CLpro inh -1 and BJeLR lethal 0.
COc1ccc(OC)c(Nc2nc(N)nc(CCl)n2)c1 was read as PfHsp40 rescue 0, ugtP null kill 2, Sa RN4220 lethal 5, SARS 3CLpro inh 0 and BJeLR lethal 121*.
For O=C(Nc1ccccc1F)C1CCN(S(=O)(=O)c2cccc3nonc23)CC1 the results were PfHsp40 rescue 1, ugtP null kill 3, Sa RN4220 lethal 6, SARS 3CLpro inh 1 and BJeLR lethal 1.
Screening COc1ccc(C(=O)NNC(=S)NC(=O)c2ccc(F)cc2)cc1Br returned ugtP null kill 85*, Sa RN4220 lethal 81 and BJeLR lethal 0.
CCOC(=O)N1CCC(NC(=O)c2ccc(CS(=O)(=O)c3c(Cl)cccc3Cl)o2)CC1 was read as PfHsp40 rescue 2, ugtP null kill -10, Sa RN4220 lethal 3, SARS 3CLpro inh -3 and BJeLR lethal -6.
`O=C(Nc1ccc(Cl)c(Cl)c1)Nc1ccccc1O` gave PfHsp40 rescue inconclusive, ugtP null kill 36, Sa RN4220 lethal 23, SARS 3CLpro inh 5 and BJeLR lethal -1.
For CCOC(=O)c1ccc(-[n+]2c(-c3ccccc3)cc(-c3ccccc3)cc2-c2ccccc2)cc1 the results were PfHsp40 rescue 1 and BJeLR lethal 20.
For Cc1ccc2c(c1)S/C(=C\c1cccc[n+]1C)N2CCO the results were PfHsp40 rescue -1, ugtP null kill 0, Sa RN4220 lethal 1, SARS 3CLpro inh -3 and BJeLR lethal 4.
`S=c1[nH]ncn1/N=C/c1cccc(Oc2ccccc2)c1` gave PfHsp40 rescue 106*, SARS 3CLpro inh 7 and BJeLR lethal 0.
Screening COc1cccc(C=NNc2cc(C)nc(-c3ccccc3O)n2)c1O returned ugtP null kill 13 and Sa RN4220 lethal 29.
For FC(F)(F)c1cccc(Sc2cc(C(F)(F)F)nc(-c3ccccn3)n2)c1 the results were PfHsp40 rescue -2, ugtP null kill 3, Sa RN4220 lethal -5, SARS 3CLpro inh 2 and BJeLR lethal -2.
For C=C(C)CNC(=S)NNC(=O)CCn1c2ccc(Cl)cc2c2cc(Cl)ccc21 the results were PfHsp40 rescue 11, ugtP null kill 43, Sa RN4220 lethal 93*, SARS 3CLpro inh 6 and BJeLR lethal -7.
Screening Cc1nc(Nc2ccc(Cl)c(Cl)c2)sc1C(=O)Nc1ccccc1 returned PfHsp40 rescue 103*, ugtP null kill 99*, Sa RN4220 lethal 93*, SARS 3CLpro inh 0 and BJeLR lethal 8.
`CCOc1cc(/C=N\O)cc(Cl)c1OCC` gave PfHsp40 rescue 4, SARS 3CLpro inh -3 and BJeLR lethal -6.
Screening COCCNC(=S)N1CCC(C(=O)c2ccc(C)cc2)CC1 returned PfHsp40 rescue 48*, ugtP null kill 8, Sa RN4220 lethal 6, SARS 3CLpro inh -2 and BJeLR lethal -1.
Screening CCSc1ncnc2sc3c(c12)CCC3 returned PfHsp40 rescue 0, ugtP null kill 11, Sa RN4220 lethal 7, SARS 3CLpro inh 1 and BJeLR lethal 7.
For CCn1c(SCC(=O)NC2CCCC2)nc2c1c(=O)n(C)c(=O)n2C the results were PfHsp40 rescue -1, SARS 3CLpro inh -3 and BJeLR lethal -2.
C[N+]1(C)CC2=Cc3ccccc3CC2C1 (stereo unspecified) was read as PfHsp40 rescue -1, ugtP null kill 17, Sa RN4220 lethal 7, SARS 3CLpro inh 5 and BJeLR lethal 8.
`CCC(=O)N1CCN(c2ccc(NC(=O)c3ccco3)cc2Cl)CC1` gave PfHsp40 rescue 0, ugtP null kill 9, Sa RN4220 lethal -4, SARS 3CLpro inh -5 and BJeLR lethal 3.
`C[C@@]12C(=O)Nc3ccc(Cl)cc3C(=O)N1[C@H]1c3ccccc3OC[C@@H]1[C@@H]2c1ccccc1` gave PfHsp40 rescue 118*.
`Oc1c(CN2CCOCC2)cc(COCc2ccccc2)c2cccnc12` gave PfHsp40 rescue 65*, ugtP null kill 3, Sa RN4220 lethal 6, SARS 3CLpro inh 0 and BJeLR lethal 16.
Cc1ccc(C(=O)Nc2nnc(-c3ccncc3)o2)cc1 was read as PfHsp40 rescue -1, ugtP null kill 9, Sa RN4220 lethal -5, SARS 3CLpro inh 1 and BJeLR lethal 0.
O=C(NCc1cccnc1)c1ccc(-c2cc3ccccc3oc2=O)cc1 was read as PfHsp40 rescue 0, ugtP null kill 3, Sa RN4220 lethal 0, SARS 3CLpro inh -3 and BJeLR lethal 66*.
